# This is a sample that favours compounds with a hit; in the whole collection about 0.93% have one here.
# FBPA coupling cs = qHTS Assay for Inhibitors of Fructose-1,6-bisphosphate Aldolase from Giardia Lamblia: Coupling assay counterscreen; activity change, negative = inhibition, % at 58.2 µM, hits read low; coupling enzyme system counterscreen, AmpLite Red fluorescence; AID 2472, 2010; hit rate 0.67% among 290,000; in the data active = activity change below about -30%; also: % is scaled to controls: 0 for no effect and ±100 for the full control effect
#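 Coupling enzymes only (glyceraldehyde-3-phosphate) + compound, at 57.5 uM final, 10 min RT; add substrate/coupling/AmpLite Red mix, 20 min RT; fluorescence ex 525/em 598 nm. Actives flag coupling-system interference.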
# TRb-SRC2 inh = qHTS for Inhibitors of the Interaction of Thyroid Hormone Receptor and Steroid Receptor Coregulator 2. Thyroid hormone receptor beta (Homo sapiens), P10828. TRbeta-SRC2 peptide binding, fluorescence polarization; receptor liganded with 1 µM T3. Potency, µM (titrated, usually from 106 µM), for inactives: at the highest dose activity change, negative = inhibition, actives largely listed as inhibitors. hit rate 0.065% among 280,000; active = well fitted curve in the direction sought with a large enough effect; inconclusive = small, poorly fitted or top-dose-only effect, or another doubt; inactive = no such curve, though single readings can be large; an effect the other way counts as inactive or inconclusive;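 also: potency is read from the fitted curve at half-maximal effect; plate controls were bound peptide for no effect and peptide without receptor for full effect; nearly all actives have a fitted effect of over 50% in size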
#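 Read-out is fluorescence polarization (555 nm excitation, 632 nm emission) of a Texas Red SRC2 coactivator peptide; loss of signal reflects blocked binding to human TRb ligand-binding domain in the presence of 1 uM T3.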
# TR SRC2 fluor cs = Total Fluorescence Counterscreen for Inhibitors of the Interaction of Thyroid Hormone Receptor and Steroid Receptor Coregulator 2 | Potency, µM (series often up to 106 µM), inactives show at the highest dose fluorescence change, negative = quenching | TRb/SRC2 Texas Red total fluorescence interference | AID 1479, 2009 | hit rate 0.29% among 280,000; active = well fitted curve in either direction with a large enough effect; inconclusive = small, poorly fitted or top-dose-only effect; also: potency is read from the fitted curve at half-maximal effect; % is scaled to controls: 0 for no effect and ±100 for the full control effect
#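 Human TRb ligand-binding domain at 0.6 uM with 20 nM Texas Red SRC2 peptide in Tris buffer containing 1 uM T3 and 5% DMSO, incubated with compound 5 h at ambient temperature. Total fluorescence (555/632 nm) calculated as parallel + 2 × perpendicular.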
# RGS12 GoLoco inh-1 = qHTS Assay for Inhibitors of RGS12 GoLoco Motif Activity (Red Fluorophore); Guanine nucleotide-binding protein G(i) subunit alpha-1 (Homo sapiens), P63096; Gai1:RGS12 GoLoco peptide FP, rhodamine, 10 min; Potency, µM (titrated, usually from 61.6 µM), inactives show at the highest dose activity, negative = inhibition, most hits filed as inhibitors; hit rate 0.44% among 230,000; AID 880, 2007; active = well fitted inhibition curve with a large enough effect, not every such curve was filed as active; inactive = no such curve, though single readings can be large or run the other way; also: potency is read from the fitted curve at half-maximal effect; % is scaled to controls: 0 for no effect and ±100 for the full control effect; nearly all actives have a fitted effect of over 30% in size
# Target sequence (P63096 whole entry, looked up): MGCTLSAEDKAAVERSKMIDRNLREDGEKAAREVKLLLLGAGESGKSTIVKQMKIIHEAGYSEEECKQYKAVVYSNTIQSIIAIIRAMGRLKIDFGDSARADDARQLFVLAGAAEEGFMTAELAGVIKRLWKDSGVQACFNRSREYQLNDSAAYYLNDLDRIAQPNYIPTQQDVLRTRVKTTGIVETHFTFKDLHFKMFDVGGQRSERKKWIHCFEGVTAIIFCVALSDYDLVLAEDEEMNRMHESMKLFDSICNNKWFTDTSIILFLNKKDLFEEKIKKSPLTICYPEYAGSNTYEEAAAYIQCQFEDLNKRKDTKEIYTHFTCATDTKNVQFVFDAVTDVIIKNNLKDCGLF
# RGS12 GoLoco inh-2 = Confirmation qHTS Assay for Inhibitors of RGS12 GoLoco Motif Activity (Red Fluorophore); Gai1/rhodamine-RGS12 GoLoco peptide fluorescence polarization; AID 2390, 2010; hit rate 50% among 110; shares compounds with RGS12 GoLoco inh-1; Potency, µM (titrated, usually from 57.1 µM), for inactives: at the top dose activity, negative = inhibition, hits mostly inhibitors; active = well fitted curve in the direction sought with a large enough effect; inconclusive = small, poorly fitted or top-dose-only effect, or another doubt; inactive = no such curve, though single readings can be large; an effect the other way counts as inactive or inconclusive
# CASP1 redox cat = Concentration-Response Counterscreen for Redox Active Inhibitors of Caspase-1: Catalase. caspase-1 Ac-WEHD-AFC fluorescence rate, catalase buffer. shares compounds with FBPA coupling cs. AID 888, 2007. Potency, µM (titrated, usually from 57.5 µM), for inactives: at the highest dose activity change, negative = inhibition, usual class: inhibitors. 30 tested, under 10 active
# Casp1 confirm = Confirmation Concentration-Response Assay for Allosteric/Competitive Inhibitors of Caspase-1; shares compounds with FBPA coupling cs; purified caspase-1, fluorogenic substrate cleavage; Potency, µM (top dose mostly 57.5 µM), for inactives: at the highest dose activity change, negative = inhibition, most hits filed as inhibitors; hit rate 20% among 60
# Casp7 confirm = Confirmation Concentration-Response Assay for Allosteric/Competitive Inhibitors of Caspase-7 | Potency, µM (series often up to 57.5 µM), for the others: top-dose activity change, negative = inhibition, usual class: inhibitors | 60 tested, under 10 active | shares compounds with FBPA coupling cs | recombinant caspase-7, fluorogenic substrate cleavage | AID 897, 2007; active = well fitted inhibition curve with a large enough effect in the main read-out, with a control signal flat, not every such curve was filed as active; inconclusive = small, poorly fitted or top-dose-only effect, or a change in a side signal; inactive = no such curve, though single readings can be large or run the other way
# CASP7 redox cys = Concentration-Response Counterscreen for Redox Active Inhibitors of Caspase-7: Cysteine | shares compounds with FBPA coupling cs | 60 tested, under 10 active | caspase-7 enzyme with cysteine, fluorogenic substrate, redox counterscreen | Potency, µM (series often up to 57.5 µM), for inactives: top-dose activity change, negative = inhibition, usual class: inhibitors
# Casp7 catalase = Concentration-Response Counterscreen for Redox Active Inhibitors of Caspase-7: Catalase; shares compounds with FBPA coupling cs; Caspase-7 Ac-DEVD-AFC fluorescence rate, catalase buffer; Potency, µM (titrated, usually from 57.5 µM), inactives show top-dose activity, negative = inhibition, most hits filed as inhibitors; 30 tested, under 10 active
# CASP1 redox cys = Concentration-Response Counterscreen for Redox Active Inhibitors of Caspase-1: Cysteine; shares compounds with FBPA coupling cs; recombinant caspase-1, fluorogenic substrate, cysteine buffer; Potency, µM (doses to about 57.5 µM), without a hit: at the top dose activity change, negative = inhibition, actives largely listed as inhibitors; 60 tested, under 10 active; AID 929, 2007
# Starred values were filed as active, the others as inactive; ? = inconclusive; nt = no result given; [ ] = another dose, or the depositor's remark. Unless noted, calls follow the shape of the dose curve; as a rule, active = well fitted inhibition curve with a large enough effect in the main read-out, with a control signal flat; inconclusive = small, poorly fitted or top-dose-only effect, or a change in a side signal; inactive = no such curve, though single readings can be large or run the other way.
SMILES,FBPA coupling cs,TRb-SRC2 inh,TR SRC2 fluor cs,RGS12 GoLoco inh-1,Casp1 confirm,Casp7 confirm,CASP7 redox cys,CASP1 redox cys,others
CCCCN(CC)C(=O)SCCC,nt,4%[201 µM],1%[201 µM],nt,nt,nt,nt,nt,
COc1cc2c(cc1O)C[C@H]1c3c(cc(OC)c(O)c3-2)CCN1C,-12,-18%,1%,-35%,32µM*,-68%,-4%,-5%,
CS(=O)(=O)c1cc(C(F)(F)F)ccc1C(=O)c1cnoc1C1CC1,nt,1%[201 µM],-13%[201 µM],nt,nt,nt,nt,nt,
CN(N=O)c1cc(O)ccc1O,nt,?,13µM*[quencher],5.6µM*,nt,nt,nt,nt,RGS12 GoLoco inh-2=?
CCC[CH2][Sn]([CH2]CCC)([CH2]CCC)[CH2]CCC,nt,7%[201 µM],1%[201 µM],nt,nt,nt,nt,nt,
CCC[CH2][Sn](=[O])[CH2]CCC,nt,1%[201 µM],-5%[201 µM],nt,nt,nt,nt,nt,
CCn1nc(-c2ccccc2)nc2c(=O)n(C)c(=O)nc1-2,-61*,?,-5%,-18%,1µM*,1.6µM*,-3%,-20%,CASP1 redox cat=0.79µM*;Casp7 catalase=?
COc1cc2c(cc1OC)-c1c(OC)c(OC)c(C=O)c3c1[C@H](C2)N(C)CC3,-22,-21%,8%,10%,?,-17%,-4%,?,
O=C1NC(=O)N(c2ccccc2)C(=O)/C1=C/C=C/c1ccco1,3,-2%,10%,26%,nt,nt,nt,nt,

# Screening results: PubChem, National Center for Advancing Translational Sciences (NCATS)
